Experimental data from PubChem BioAssay AID1159580 (chemical genetic matrix, 2015).
Where “and” joins values, the source holds several entries; their conditions need not be identical. Equal values may be shown once. Screen size: about 5,500 compounds; about 2,000 (36%) were called active. About 18% were inconclusive and are not listed. Rule as the data show it: active = normalized growth mostly below about 0.91 (no sharp cut-off); inconclusive = no clear call, values can overlap the other calls; inactive = mostly above about 0.92. The list shows a part of the results.

Assay: chemical genetic growth profiling, strain panel (AID 1159580);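 also: tested at 20 µM; growth read once vehicle control cultures reached saturation at 30 °C; 1 = growth at the plate median or of vehicle wells; lower values mean less growth of the strain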
Details: S. cerevisiae deletion strains, growth OD

Measured: normalized growth

NC(=O)NCCCC(N)C(=O)O (configuration not stated)
inactive: locus YAL013W, strain DEP1, active compounds read low 1.01 | locus YAL021C, strain ccr4, active compounds read low 0.962 | locus YAL026C, strain drs2, active compounds read low 1.01 | locus YAL030W, strain snc1, active compounds read low 1.01 | locus YBL061C, strain skt5, active compounds read low 1.01 | locus YBR009C, strain hhf1, active compounds read low 1.05 | locus YBR021W, strain FUR4, active compounds read low 1.01 | locus YBR023C, strain chs3, active compounds read low 1.01 | locus YBR171W, strain sec66, active compounds read low 0.99 | locus YBR229C, strain ROT2, active compounds read low 1.01 | locus YBR231C, strain swc5, active compounds read low 1.03 | locus YBR279W, strain paf1, active compounds read low 1.01 | locus YCL011C, strain gbp2, active compounds read low 0.996 | locus YCL016C, strain dcc1, active compounds read low 1 | locus YCL029C, strain bik1, active compounds read low 0.998 | locus YCL061C, strain MRC1, active compounds read low 0.992 | locus YCL069W, strain vba3, active compounds read low 0.996 | locus YCR088W, strain abp1, active compounds read low 0.995 | locus YDL005C, strain med2, active compounds read low 0.996 | locus YDL035C, strain GPR1, active compounds read low 1.03 | locus YDL040C, strain nat1, active compounds read low 1 | locus YDL074C, strain BRE1, active compounds read low 1.06 | locus YDL101C, strain DUN1, active compounds read low 1.03 | locus YDL134C, strain PPH21, active compounds read low 1.02 | locus YDL185W, strain tfp1, active compounds read low 0.994 | locus YDL192W, strain arf1, active compounds read low 0.993 | locus YDR001C, strain nth1, active compounds read low 0.989 | locus YDR069C, strain doa4, active compounds read low 1.02 | locus YDR101C, strain arx1, active compounds read low 0.988 | locus YDR137W, strain rgp1, active compounds read low 0.986 | locus YDR150W, strain NUM1, active compounds read low 1.02 | locus YDR159W, strain sac3, active compounds read low 1.04 | locus YDR162C, strain NBP2, active compounds read low 1.04 | locus YDR195W, strain ref2 1.02 | locus YDR297W, strain sur2, active compounds read low 1.01 | locus YDR318W, strain mcm21, active compounds read low 0.983 | locus YDR334W, strain swr1, active compounds read low 0.982 | locus YDR335W, strain msn5, active compounds read low 0.993 | locus YDR388W, active compounds read low 0.992 | locus YDR392W, strain spt3, active compounds read low 0.96 | locus YDR502C, strain sam2, active compounds read low 0.993 | locus YEL003W, strain gim4, active compounds read low 0.994 | locus YEL037C, strain rad23, active compounds read low 0.995 | locus YEL061C, strain CIN8 (second series), active compounds read low 0.999 | locus YEL061C, strain CIN8, active compounds read low 1.01 | locus YER015W, strain faa2, active compounds read low 1 | locus YER016W, strain bim1, active compounds read low 1.01 | locus YER110C, active compounds read low 0.988 | locus YER111C, strain swi4, active compounds read low 1 | locus YER155C, strain BEM2 (second series), active compounds read low 1.04 | locus YER155C, strain BEM2, active compounds read low 1.01 | locus YER167W, strain BCK2, active compounds read low 1.04 | locus YFR010W, strain ubp6, active compounds read low 0.982 | locus YGL078C, strain dbp3, active compounds read low 1 | locus YGL086W, strain mad1, active compounds read low 0.997 | locus YGL167C, strain pmr1, active compounds read low 1.03 | locus YGL173C, strain kem1, active compounds read low 1 | locus YGL227W, strain vid30, active compounds read low 0.998 | locus YGL240W, strain doc1, active compounds read low 1.07 | locus YGL248W, strain PDE1, active compounds read low 1.01 | locus YGL253W, strain hxk2, active compounds read low 1 | locus YGR078C, strain PAC10, active compounds read low 1.05 | locus YGR135W, strain pre9, active compounds read low 1 | locus YGR229C, strain SMI1, active compounds read low 1.02 | locus YGR252W, strain gcn5, active compounds read low 0.98 | locus YHR013C, strain ard1, active compounds read low 1.01 | locus YHR027C, strain rpn1, active compounds read low 0.997 | locus YHR030C, strain SLT2, active compounds read low 1.01 | locus YHR079C, strain IRE1 (second series), active compounds read low 0.977 | locus YHR079C, strain IRE1, active compounds read low 0.992 | locus YHR094C, strain hxt1, active compounds read low 0.995 | locus YHR129C, strain ARP1, active compounds read low 1.04 | locus YHR142W, strain chs7, active compounds read low 0.93 | locus YHR200W, strain rpn10, active compounds read low 0.994 | locus YIL066C, strain RNR3, active compounds read low 1.02 | locus YIL073C, strain SPO22, active compounds read low 1.01 | locus YIL125W, strain kgd1, active compounds read low 0.987 | locus YIR030C, strain dcg1, active compounds read low 0.993 | locus YJL092W, strain hpr5, active compounds read low 0.979 | locus YJL095W, strain BCK1 (second series), active compounds read low 1.01 | locus YJL095W, strain BCK1, active compounds read low 1.05 and 1.01 | locus YJL115W, strain asf1, active compounds read low 0.988 | locus YJL129C, strain trk1, active compounds read low 0.973 | locus YJL134W, strain LCB3, active compounds read low 1.01 | locus YJL154C, strain vps35, active compounds read low 0.997 | locus YJL164C, strain tpk1, active compounds read low 0.981 | locus YJL166W, strain qcr8, active compounds read low 1.01 | locus YJL168C, strain set2, active compounds read low 1 | locus YJL187C, strain SWE1 (second series), active compounds read low 1.02 | locus YJL187C, strain SWE1, active compounds read low 1 | locus YJR043C, strain POL32, active compounds read low 1.03 | locus YJR066W, strain TOR1, active compounds read low 0.964
